# Rows were chosen to be rich in hits. Some 14% of all compounds tested hit in one or more screens of this group.
# Pf growth 48h: P. falciparum growth inhibition at 48 hours (one generation). 310,000 tested, 5.9% active. P. falciparum luciferase growth in erythrocytes, 48 h. Potency, µM (top dose mostly 28.7 µM), for the others: at the highest dose activity change, negative = inhibition, most hits filed as inhibitors; further: potency means the concentration at half of the fitted maximal effect
#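 Parasite viability was followed by luminescence of a genomically integrated firefly luciferase. Cultures held 0.1% parasitemia at 2% hematocrit (final), incubated under 5% CO2 at 37 C.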
# Giardia FBPA inh: Giardia lamblia aldolase inhibition | 290,000 tested, 0.71% active | purified Giardia FBPA | A8B2U2 | Potency, µM (doses to about 59.6 µM), inactives show top-dose activity, negative = inhibition, actives largely listed as inhibitors | AID 2451; further: potency means the concentration at half of the fitted maximal effect; nearly all actives have a fitted effect of over 55% in size
# Target sequence (A8B2U2 whole entry, looked up): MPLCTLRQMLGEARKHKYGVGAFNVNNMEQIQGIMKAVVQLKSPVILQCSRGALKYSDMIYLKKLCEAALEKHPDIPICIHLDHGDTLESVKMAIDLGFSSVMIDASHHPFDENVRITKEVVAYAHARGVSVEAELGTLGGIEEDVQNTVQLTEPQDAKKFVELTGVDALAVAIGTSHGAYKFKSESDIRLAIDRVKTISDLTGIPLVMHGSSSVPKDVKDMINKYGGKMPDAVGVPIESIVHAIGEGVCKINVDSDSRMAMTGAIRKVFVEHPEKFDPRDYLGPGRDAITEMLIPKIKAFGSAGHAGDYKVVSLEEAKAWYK
#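 40 nM FBPA preincubated 10 min at RT with compound (up to 57.5 uM final), then substrate plus GAPDH/TPI/NAD/arsenate coupling and diaphorase/resazurin added. Fluorescence read after 20 min at RT, 525/598 nm.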
# HCMV inh: blocks human cytomegalovirus replication; 410,000 tested, 4.5% active; HFF cells, HCMV-luciferase reporter, 72 h; hits give low values; activity change, negative = inhibition, % at 57.5 µM; AID 1259415; in the data active means activity change below about -60%; inconclusive means no clear call, values can overlap the other calls; inactive means above about -39%
#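 Luciferase read-out from HCMV-luciferase-infected HFFs (MOI 1 PFU/cell) 72 h post infection at 37C; compounds added after 16 h cell attachment; activity normalized between buffer-only basal and Salinomycin (10uM) inhibitor controls.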
# Pf growth 96h: P. falciparum growth inhibition at 96 hour, primary screen for plastid delayed-death inhibitors; P. falciparum luciferase reporter growth, 96 h; Potency, µM (doses to about 28.7 µM), without a hit: at the highest dose activity change, negative = inhibition, actives largely listed as inhibitors; 320,000 tested, 6.9% active; further: potency means the concentration at half of the fitted maximal effect
#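 Two-generation exposure (96 h) targets delayed-death phenotype. Reporter parasites carrying integrated firefly luciferase, in red cells at 2% hematocrit and 0.05% parasitemia final, kept at 37 C, 5% CO2; luminescence loss indicates inhibition.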
# Sm TGR block: blocks Schistosoma mansoni thioredoxin glutathione reductase; Potency, µM (series often up to 114 µM), inactives show at the highest dose activity change, negative = inhibition, usual class: inhibitors; Q962Y6; AID 485364; purified TGR, DTNB reduction, TNB absorbance 405 nm; 360,000 tested, 3% active; further: potency means the concentration at half of the fitted maximal effect; nearly all actives have a fitted effect of over 60% in size
#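 Kinetic colorimetric format: TGR-catalysed, NADPH-driven DTNB reduction monitored via TNB absorbance. Enzyme dispensed at 20 nM; compound exposure 15 min at room temperature before reaction start.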
# * marks the source's active call; other numbers are inactive results; ? = inconclusive; . = not tested or not shown; [ ] = dose if it differs, or a comment. Unless noted, the call rests on the fitted dose curve; in most records, active means well fitted curve in the direction sought with a large enough effect; inconclusive means small, poorly fitted or top-dose-only effect, or another doubt; inactive means no such curve, though single readings can be large; an effect the other way counts as inactive or inconclusive. On the % scale 0 is the no-effect control and ±100 the full control effect.
SMILES,Pf growth 48h,Giardia FBPA inh,HCMV inh,Pf growth 96h,Sm TGR block
O=C(Nc1ccc(Oc2ccccc2)cc1)c1ccc2sc([C@H]3C[C@H](O)[C@@H](CO)O3)nc2c1,.,.,-100*,.,.
CCCCCCCCCCCCOC1OC(CO)C(O)C(O)C1NC(C)=O (centres undefined),15%,11%,-37,29%,3%
CCOc1ccccc1N(CC(=O)NCc1ccco1)C(=O)CCC(=O)Nc1nccs1,-25%,4%,-25,23%,1%
CC(=O)Nc1cccc(NC(=S)Nc2cccc(Cl)c2C)c1,6%,-1%,41,13%[5.75 µM],?
COc1ccccc1NC(=O)c1sc2nc(-c3ccco3)ccc2c1N,13%,-1%,.,.,?
CCOc1cc(/C=N/Nc2ncc(C)c(=O)[nH]2)ccc1O,-28%,-16%,105,28%,-13%
COc1ccc(C(=O)NC(NC(=O)c2ccc(OC)cc2)c2ccccc2F)cc1,-6%,2%,-37,4%,.
COc1ccccc1-c1ccc([C@@H]2C[C@H]3[C@@H](CN2)CON3C)cc1,.,.,42,.,.
COc1cccc(-c2nn(-c3ccccc3)cc2C(=O)O)c1,-9%,14%,9,21%,3%
O=S1(=O)CCC(NC(=S)SCCOc2ccccc2)C1 (centres undefined),-23%,1%,-69*,36%,?
CNc1cc(Cl)c2nonc2c1[N+](=O)[O-],-11%,-21%,-99*,?,0.45µM*
Oc1ccc(C2N=C(c3ccccc3)NC(c3ccccc3)=N2)cc1,-13%,-1%,27,12µM*,0%
O=C(O)CCc1ccc(-c2ccccc2)n1Cc1ccco1,.,-1%,37,?,32µM*
CC(=O)N=Cc1c(C)c(C#N)c(=O)n(C)c1O,15%,8.9µM*,14,44%,-21%
CCC(=O)Nc1cccc(-c2cc3ccccc3oc2=O)c1,100%,-5%,-30,26%,.
CC1(OC(=O)CCc2ccccc2)C(=O)C=C2C=C3CCCN3C=C2C1=O (centres undefined),53%,?,-32,51%,35µM*
CC(=O)c1ccc(S(=O)(=O)N2CCN(c3nn(C)c(=O)n(C)c3=O)CC2)cc1,1%,.,-38,-19%,0%
CCOC(=O)C1CCN(C(=O)c2ccc3c(=O)n4nc(Nc5cc(C)ccc5C)sc4nc3c2)CC1,?,.,?,2.9µM*,19%
Cn1cc(C(=O)N/N=C/c2cccc([N+](=O)[O-])c2)c2ccccc21,-13%,-1%,0,-24%,6%
O=C1N(c2ccccc2)C[C@@H]2C[C@@H](c3cc4ccccc4o3)N3CCC[C@@]123,-15%,7%,-99*,13µM*,-13%
COc1ccc(Cl)cc1NS(=O)(=O)c1cccc(C(=O)NCC(c2ccco2)N2CCCC2)c1 (centres undefined),-3%,.,-22,?,-20%
CN(C(=O)c1cccc(C#CC(C)(C)O)c1)C1CCCN(Cc2ccccc2F)C1 (centres undefined),-9%,20%,-34,0%,2%
Cc1ccc2cc(CN(CC3CCCO3)C(=S)NCc3ccco3)c(=O)[nH]c2c1C (centres undefined),?,-7%,-63*,55%,-19%
Cc1ccc(NC(=O)c2ccc(F)c(S(=O)(=O)NCCc3ccccc3)c2)cc1F,.,.,-75*,.,1%
O=C(Nc1cccc(F)c1)N1CCCC(CNS(=O)(=O)Cc2ccccc2)C1 (centres undefined),9%,7%,-34,5.2µM*,7%
SMILES,Pf growth 48h,Giardia FBPA inh,HCMV inh,Pf growth 96h,Sm TGR block
CC[C@H](C)[C@H](NC(=O)[C@H](CC(C)C)NC(=O)[C@@H](N)CO)C(=O)NCC(=O)N[C@@H](CCCN=C(N)N)C(=O)N[C@@H](CC(C)C)C(=O)O,.,4%,.,.,.
CCC(=O)Nc1c2c(nn1-c1ccc(OC)cc1)CS(=O)C2 (centres undefined),.,3%,17,?,-9%
COC(=O)c1ccc(NC(=O)CSc2nncn2-c2ccccn2)cc1,39%,4%,-72*,-12%,-27%
Cc1ccc2c(C)c(C(=O)N3CCC(O)(c4ccccc4)CC3)oc2c1C,?,8%,82,18%,14%
O=C(C1CCCN(C2CC(=O)N(c3ccc(F)cc3)C2=O)C1)N1CCCC1 (centres undefined),6%,.,34,-8%,?
CC(=O)Nc1ccc(S(=O)(=O)Nc2ccc3nc(C)sc3c2)cc1,.,.,-76*,.,.
O=c1c2c([nH]n1-c1ccccc1)CCCC2,-3%,-2%,-13,3%,.
O=C(O)c1ccc(CNC(=O)C2CCN(S(=O)(=O)c3ccc4c(c3)OCCO4)CC2)cc1,.,.,-19,.,.
O=C(Cc1cccc(NC(=O)C2CCCN(C(=O)C3CCC3)C2)c1)Nc1cccc(C(=O)N2CCCC2)c1 (centres undefined),?,.,23,2.3µM*,7%
CCn1c(Cc2c(C)[nH]c3ccccc23)nnc1SCC(=O)NCc1ccco1,-15%,1%,23,-17%,0%
Cc1ccc(S(=O)(=O)Nc2ccc(-c3cn4ccc(C)cc4n3)cc2)cc1,1.7µM*,-19%,?,-19%,-5%
CC(C)CN1CCC2(CC1)CCN(C(=O)c1cccc(F)c1)CC2,.,3%,.,.,.
Cc1c2c(n3c(nc4ccccc43)c1C#N)N(c1ccccc1)CC2,2.1µM*,?,.,0.66µM*,1%
CN(C)c1ccc(C(CNC(=O)c2ccc(-c3ccccc3)cc2)N2CCOCC2)cc1 (centres undefined),13µM*,.,?,?,-1%
O=C(NC1CCN(Cc2ccccc2)CC1)c1ccccc1,13%[0.00184 µM],1%,-9,-5%,0%
COc1ccc(/C=C/C(=O)C23CC4CC(CC(C4)C2)C3)cc1CN1CCOCC1,13µM*,0%,-82*,21%,2%
COC(=O)[C@@]1(Cc2ccccc2)[C@H]2c3cc(C(=O)N4CCCC4)n(Cc4nc5ccccc5[nH]4)c3C[C@H]2CN1C(=O)c1ccccc1,.,-8%,.,.,.
Cc1sc2ccccc2[n+]1CCC(C)S(=O)(=O)[O-] (centres undefined),7%,-10%,8,?,2µM*
CO[C@H]1COC(=O)C/C=C\[C@@H](C)COC(=O)[C@@H](OCc2ccccc2)/C=C\[C@@H]1C,.,3%[12.9 µM],.,.,.
COc1ccc(N2CCCC2)c(NC(=O)c2ccc([N+](=O)[O-])o2)c1,?,-9%,18,?,?
Cc1ccccc1N1CCN(S(=O)(=O)Cc2ccccc2)CC1,0%,6%,.,?,4%
CC(=O)N1CCC2(CCCN(Cc3cc(C(F)(F)F)cc(C(F)(F)F)c3)C2)CC1,.,6%,.,.,.
Cc1c(Br)c(C(=O)NNC(=O)c2ccc(C(C)(C)C)cc2)nn1C,24%,6%,-61*,32%,15%

# Screens (PubChem BioAssay)
